PubChem BioAssay (NCI)
About 83,000 compounds went through this panel and 20% of them were active in at least one assay; those are over-represented in the sample as a whole.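 Results are percent growth after 48 hours of single-concentration exposure. 100 means growth as in untreated cells, lower positive values show inhibition; negative values down to -100 show cell death.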 Calls of active or inactive are those of the source. How the source made its calls: active means growth percent below 10; inactive means the rest.

Tests used:
Test in all cases: NCI-60 one-dose screen, 48 h (100 = growth as untreated, 0 = no growth, -100 = all killed)
Details in all cases: 10 µM unless noted
NCI-H23 lung = test system: NCI-H23 lung
NCI-H226 lung = test system: NCI-H226 lung
NCI-H322M lung = test system: NCI-H322M lung
HOP-62 NSCLC = test system: HOP-62 NSCLC
NCI-H460 lung = test system: NCI-H460 lung
HOP-92 NSCLC = test system: HOP-92 NSCLC
NCI-H522 lung = test system: NCI-H522 lung
A549/ATCC NSCLC = test system: A549/ATCC NSCLC
786-0 renal = test system: 786-0 renal
COLO 205 colon = test system: COLO 205 colon

Row | Compound | growth (NCI-H23 lung) | growth (NCI-H226 lung) | growth (NCI-H322M lung) | growth (HOP-62 NSCLC) | growth (NCI-H460 lung) | growth (HOP-92 NSCLC) | growth (NCI-H522 lung) | growth (A549/ATCC NSCLC) | growth (786-0 renal) | growth (COLO 205 colon)
1 | COc1cc(C2=NN(C=O)C(c3cccc(Nc4ccnc5cc(C(F)(F)F)ccc45)c3)C2)cc(OC)c1OC (stereo not given) | 59.9% (inactive) | 64.3% (inactive) | 66.2% (inactive) | 70.1% (inactive) | 44% (inactive) | 29.1% (inactive) | 53.1% (inactive) | 49% (inactive) | 63.3% (inactive) | 56.8% (inactive)
2 | N#Cc1c(-c2ccc(Cl)cc2)cc(-c2cc3ccccc3o2)nc1SCC(=O)c1ccc(Cl)cc1 | 91.7% (inactive) | 102% (inactive) | 104% (inactive) | 91.4% (inactive) | 107% (inactive) | 83.7% (inactive) | 97.5% (inactive) | 111% (inactive) | 97.2% (inactive) | 106% (inactive)
3 | CCN(CC)c1ccc2c(c1)Oc1nc(N)c(C#N)c(N)c1C2Sc1ccc(OC)cc1 (stereo not given) | -25.8% (active) | 5.34% (active) | 97.6% (inactive) | 35.9% (inactive) | -18.3% (active) | 88.3% (inactive) | -61.9% (active) | 72.8% (inactive) | 0.244% (active) | -60% (active)
4 | COc1ccc([C@H]2[C@@H](F)C(=O)N2c2cc(OC)c(OC)c(OC)c2)cc1F | 21.3% (inactive) | 59% (inactive) | 46.4% (inactive) | 31.8% (inactive) | 7.06% (active) | 32.3% (inactive) | -8.46% (active) | 15.3% (inactive) | 22.9% (inactive) | -68% (active)
5 | O=C(CN1N=C(c2ccc(F)cc2)CCC1=O)Nc1nccs1 | 103% (inactive) | 110% (inactive) | 100% (inactive) | 98.9% (inactive) | 97.7% (inactive) | 86.6% (inactive) | 83.2% (inactive) | 77.8% (inactive) | 103% (inactive) | 113% (inactive)
6 | CN(C)[C@@H]1C(=O)C(C(N)=O)=C(O)[C@@]2(O)C(=O)C3=C(O)c4c(O)cc(CN5CCc6ccccc6C5)c(Cl)c4C[C@H]3C[C@@H]12 | -73.8% (active) | -70.8% (active) | -87.2% (active) | -85.4% (active) | -68.7% (active) | -82.8% (active) | -79.3% (active) | -85.4% (active) | -83.8% (active) | -78.3% (active)
7 | c1ccc(-c2cn3ccnc3c(-c3ccc4c(c3)ncn4C3CCCCC3)n2)cc1 | 103% (inactive) | 106% (inactive) | 97.1% (inactive) | 87.1% (inactive) | 104% (inactive) | 89.1% (inactive) | 83.9% (inactive) | 91% (inactive) | 91.8% (inactive) | 99.7% (inactive)
8 | N#C/C(=C/c1ccc(O)c([N+](=O)[O-])c1)c1nc(-c2ccc([N+](=O)[O-])cc2)cs1 | 13.6% (inactive) | 52% (inactive) | 52.8% (inactive) | 86.8% (inactive) | 20.5% (inactive) | -8.22% (active) | 11.2% (inactive) | 27.1% (inactive) | 51.9% (inactive) | 51.2% (inactive)
9 | O=C1CC(c2ccc(O)c(O)c2)Oc2cc(O)c([C@@H]3O[C@H](CO)[C@@H](O)[C@H](O)[C@H]3O)c(O)c21 (stereo not given in full) | 106% (inactive) | 98.9% (inactive) | 113% (inactive) | 105% (inactive) | 99.1% (inactive) | 113% (inactive) | 100% (inactive) | 94.8% (inactive) | 99.5% (inactive) | 108% (inactive)
10 | N#Cc1c(-c2ccc(F)cc2)nc(N=Nc2c(O)[nH]c3ccccc23)nc1N1CCOCC1 | 70.3% (inactive) | 57.7% (inactive) | 61.4% (inactive) | 72% (inactive) | 30.9% (inactive) | 17.3% (inactive) | 78.6% (inactive) | 23.4% (inactive) | 59.4% (inactive) | 77.9% (inactive)
11 | CCC1S/C(=N\N=C(/C)c2ccc[nH]2)N(c2ccccc2)C1=O (stereo not given) | 98.8% (inactive) | 132% (inactive) | 90.8% (inactive) | 108% (inactive) | 104% (inactive) | 70.5% (inactive) | 27.2% (inactive) | 82.6% (inactive) | 117% (inactive) | 127% (inactive)
12 | CCOC(=O)NC(Cc1ccccc1)c1ccccc1 (stereo not given) | 98.4% (inactive) | 98.8% (inactive) | 114% (inactive) | 99.6% (inactive) | 111% (inactive) | 87.4% (inactive) | 87.1% (inactive) | 99.1% (inactive) | 96.6% (inactive) | 105% (inactive)
13 | COc1ccc(/C(=N\O)c2cc(C)c(OC)c(C)c2)cc1O | 45.9% (inactive) | 60.6% (inactive) | 48.3% (inactive) | 39.8% (inactive) | 9.22% (active) | 54.1% (inactive) | -11.4% (active) | 22.2% (inactive) | 35.3% (inactive) | -38% (active)
14 | CC(=O)OC[C@]12CC[C@@H](c3cn(Cc4ccc(Cn5cc([C@@H]6CC[C@]7(COC(C)=O)CC[C@]8(C)[C@H](CC[C@@H]9[C@@]%10(C)CC[C@H](OC(C)=O)C(C)(C)[C@@H]%10CC[C@]98C)[C@@H]67)nn5)cc4)nn3)[C@@H]1[C@H]1CC[C@@H]3[C@@]4(C)CC[C@H](OC(C)=O)C(C)(C)[C@@H]4CC[C@@]3(C)[C@]1(C)CC2 | 98.3% (inactive) | 95.5% (inactive) | 97.6% (inactive) | 94.9% (inactive) | 104% (inactive) | 103% (inactive) | 88.5% (inactive) | 93.5% (inactive) | 95.5% (inactive) | 105% (inactive)
15 | COc1cccc2c1-c1ccccc1C2=O | 43.1% (inactive) | 84.1% (inactive) | 44.5% (inactive) | 37.4% (inactive) | 7.57% (active) | 74% (inactive) | -13.7% (active) | 23.3% (inactive) | 23.9% (inactive) | 11.6% (inactive)
